About 150 (12%) of roughly 1,200 compounds were called active.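 How the source made its calls: active means ratio at least 3 SD above the weak peptide control, stable starting fluorescence, no direct agonism earlier; inactive means the rest.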 Shown is part of a subset that was picked to be rich in actives.
target: Mas-related G-protein coupled receptor member X1 (Homo sapiens) (UniProt Q96LB2); assay: allosteric enhancers of human MrgX1 signaling – HEK293 cells, Fluo-4 calcium flux, confirmation (AID 602413); conditions: MrgX1-HEK293, Fluo-4 calcium fluorescence, FDSS; at 10 µM; active compounds read high;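 further: compound followed by low BAM8-22 agonist challenge near EC20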
Sequence (Q96LB2 whole entry, looked up): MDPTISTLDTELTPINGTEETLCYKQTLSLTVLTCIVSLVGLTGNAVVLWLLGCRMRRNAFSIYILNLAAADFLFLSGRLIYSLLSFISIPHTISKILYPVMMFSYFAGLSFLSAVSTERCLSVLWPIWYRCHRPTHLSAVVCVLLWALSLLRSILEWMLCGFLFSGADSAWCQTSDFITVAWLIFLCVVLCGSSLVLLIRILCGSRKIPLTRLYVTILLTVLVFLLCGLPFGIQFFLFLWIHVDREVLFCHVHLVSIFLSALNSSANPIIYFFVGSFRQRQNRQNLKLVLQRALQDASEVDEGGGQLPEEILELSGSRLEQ

SMILES | activation (ratio percentage)
C=CCN1C(=O)C2(C(C(=O)OCC)=C(N)Oc3c2c(=O)oc2ccccc32)c2ccccc21 (stereo unspecified) | 29.5% (active)

Source: PubChem BioAssay AID602413 (Johns Hopkins Ion Channel Center, 2012)
